PubChem BioAssay (Tox21)
Inconclusive results are not listed. Active and inactive are the calls of the source. Unless noted, calls follow the shape of the dose curve; as a rule, active = well fitted curve in the direction sought with a large enough effect in the repeat runs; inconclusive = weak or mixed curves; inactive = no such curve, though single readings can be large; an effect the other way counts as inactive or inconclusive.

Columns and labels:
[1] = qHTS assay to identify small molecule agonists of the RXR signaling pathway - cell viability counter screen (AID 1159529);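 also: HEK 293T cells carrying an RXR-alpha UAS beta-lactamase reporter; series mostly up to about 77 µM; nearly all actives have a fitted effect of over 50% in size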
Method in brief: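 Tox21 10K compounds were tested for cytotoxicity against GeneBLAzer RXR-alpha HEK 293T cells grown in 2% charcoal-stripped FBS. Exposure lasted 16 hr at 37 C, 5% CO2; viability read by CellTiter-Glo luminescence.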

[2] = qHTS assay to identify small molecule antagonists of the retinoid acid receptor (RAR) signaling pathway - cell viability counter screen (AID 1159551); also: nearly all actives have a fitted effect of over 35% in size
Method in brief: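 In this counter screen, the RARE-luciferase line C3RL4 was exposed for 6 h at 37 C and 5% CO2 to compounds with retinol at 1 uM final. Cellular ATP, read by luminescence, served as the viability measure.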

[3] = qHTS assay to identify small molecule antagonists of the retinoic acid receptor (RAR) signaling pathway (AID 1159552; also: nearly all actives have a fitted effect of over 50% in size)
Method in brief: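 Overnight-plated C3RL4 reporter cells get compound, then retinol to 1 uM final; plates sit 6 hr at 37 C, 5% CO2. A luciferase reagent is added and light output recorded after 30 min at room temperature.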

[4] = qHTS assay to identify small molecule agonists of the retinoic acid receptor (RAR) signaling pathway (AID 1159553)
Method in brief: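 In this cell-based screen, 1,000 C3RL4 cells per well were cultured overnight, dosed with test chemicals in DMSO for 6 hr, and assessed for RARE luciferase luminescence.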

[5] = qHTS assay to identify small molecule antagonists of the estrogen related receptor (ERR) signaling pathway from Tox21 library - cell viability counter screen (AID 1224834); also: nearly all actives have a fitted effect of over 30% in size
Method in brief: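 Counter screen run in ERR cells (2,000 cells/well): cells pre-incubated 6 h, then treated with compounds for 17.5 h at 37 C. Fluorescence was read 30 min after CellTiter-Fluor addition.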

[6] = target: Luciferin 4-monooxygenase (Photinus pyralis) (UniProt P08659); assay: qHTS assay to identify small molecule inhibitors of firefly luciferase (AID 1224835); also: series mostly up to about 120 µM; nearly all actives have a fitted effect of over 25% in size
Luciferin 4-monooxygenase (Photinus pyralis), sequence (P08659 whole entry, looked up): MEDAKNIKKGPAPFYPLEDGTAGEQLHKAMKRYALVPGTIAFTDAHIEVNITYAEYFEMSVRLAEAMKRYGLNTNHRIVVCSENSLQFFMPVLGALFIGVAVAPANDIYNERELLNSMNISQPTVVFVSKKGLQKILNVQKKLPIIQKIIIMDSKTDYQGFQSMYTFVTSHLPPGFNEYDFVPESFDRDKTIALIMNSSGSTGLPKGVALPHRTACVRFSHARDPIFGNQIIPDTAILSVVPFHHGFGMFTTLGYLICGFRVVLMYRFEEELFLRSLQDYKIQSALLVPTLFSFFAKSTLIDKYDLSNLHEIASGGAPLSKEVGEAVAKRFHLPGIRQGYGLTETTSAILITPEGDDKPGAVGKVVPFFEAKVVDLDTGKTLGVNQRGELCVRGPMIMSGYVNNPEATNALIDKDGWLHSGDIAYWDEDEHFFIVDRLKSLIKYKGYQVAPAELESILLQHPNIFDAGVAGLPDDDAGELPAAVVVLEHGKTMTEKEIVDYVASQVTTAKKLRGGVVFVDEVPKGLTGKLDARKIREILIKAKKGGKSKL
Method in brief: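 Quantitative HTS format; KM concentrations of both substrates. Purified P. pyralis FLuc activity quantified from luminescence images.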

[7] = qHTS assay to identify small molecule agonists of the constitutive androstane receptor (CAR) signaling pathway - cell viability counter screen (AID 1224836); also: series mostly up to about 92 µM; nearly all actives have a fitted effect of over 45% in size
Method in brief: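 Fluorescence from CellTiter-Fluor indicates live cells after 23 h exposure. The human hepatoma line expresses hCAR and a CYP2B6-2.2kb reporter. Incubation medium contains 0.75 uM PK11195 (final).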

[8] = target: Nuclear receptor subfamily 1 group I member 3 (Homo sapiens) (UniProt Q14994); assay: qHTS assay to identify small molecule antagonists of the constitutive androstane receptor (CAR) signaling pathway (AID 1224838); also: nearly all actives have a fitted effect of over 40% in size
Nuclear receptor subfamily 1 group I member 3 (Homo sapiens), sequence (Q14994 whole entry, looked up): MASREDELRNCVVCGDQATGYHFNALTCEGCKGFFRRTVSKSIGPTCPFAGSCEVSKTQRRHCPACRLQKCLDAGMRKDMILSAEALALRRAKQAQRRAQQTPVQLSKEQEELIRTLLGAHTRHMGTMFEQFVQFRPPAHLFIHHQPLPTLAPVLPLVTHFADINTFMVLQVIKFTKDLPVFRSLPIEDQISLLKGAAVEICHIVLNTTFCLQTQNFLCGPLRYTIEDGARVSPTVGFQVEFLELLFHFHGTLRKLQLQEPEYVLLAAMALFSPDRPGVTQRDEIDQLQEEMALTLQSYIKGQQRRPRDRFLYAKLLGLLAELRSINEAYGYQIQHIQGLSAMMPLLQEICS
Method in brief: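 Inhibition of CITCO-driven (50 nM final) CYP2B6 reporter expression is measured in HepG2 cells stably carrying hCAR. Fifteen compound concentrations are applied for 24 h at 37 C, followed by luciferase luminescence.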

[9] = qHTS assay to identify small molecule antagonists of the estrogen related receptor signaling pathway with the pleiotropic PPARgamma coactivator (PGC) from Tox21 10K library - cell viability counter screen (AID 1224840; active = well fitted cell-killing curve with a large enough effect in the repeat runs, not every such curve was filed as active; also: nearly all actives have a fitted effect of over 40% in size)
Method in brief: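 Readout: fluorescence intensity from CellTiter-Fluor after 30 min at 37 C/5% CO2. Preceded by 17.5 h treatment of PGC/ERR cells with DMSO-dissolved compounds, added 6 h post-seeding.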

[10] = qHTS assay to identify small molecule antagonists of the estrogen related receptor signaling pathway with the pleiotropic PPARgamma coactivator (PGC) from Tox21 10K library (AID 1224841; call rule not given here; also: series mostly up to about 92 µM; actives are mostly falling curves and most rising ones were filed inactive; nearly all actives have a fitted effect of over 50% in size)
Method in brief: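 One-Glo luminescence, measured after half an hour at room temperature, quantified reporter output of PGC/ERR cells. These had been plated at 2,000 per well, incubated 6 h, dosed with compounds in DMSO, then kept 18 h at 37 C.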

[11] = qHTS assay to identify small molecule agonists of the estrogen related receptor signaling pathway with the pleiotropic PPARgamma coactivator (PGC) from Tox21 10K library (AID 1224842); also: nearly all actives have a fitted effect of over 15% in size
Method in brief: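 PGC/ERR reporter cells (NTP line) were seeded 2,000 per well, rested 6 h at 37 C/5% CO2, then pin-dosed with compounds in DMSO for 18 h at 37 C; luciferase read by One-Glo luminescence after 30 min at room temperature.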

[12] = qHTS assay to identify small molecule agonists of the hypoxia (HIF-1) signaling pathway - cell viability counter screen (AID 1224844; calls by dose curve; also: nearly all actives have a fitted effect of over 50% in size)
Method in brief: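 In this counter screen, HRE-bla ME-180 cell viability after 17 hrs of compound exposure at 37C was read by CellTiter-Glo luminescence, multiplexed with the beta-lactamase reporter measurement.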

[13] = target: Nuclear receptor subfamily 1 group I member 3 (Homo sapiens) (UniProt Q14994); assay: qHTS assay to identify small molecule agonists of the constitutive androstane receptor (CAR) signaling pathway (AID 1224839); also: series mostly up to about 92 µM; nearly all actives have a fitted effect of over 15% in size
Method in brief: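 Stable hCAR/CYP2B6-2.2kb HepG2 line in DMEM with 10% FBS; compounds (15 concentrations) and 0.75 uM PK11195 final, 24 h at 37 C/5% CO2, then ONE-Glo luminescence after 30 min.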

[14] = target: Thyrotropin receptor (Homo sapiens) (UniProt P16473); assay: qHTS assay to identify small molecule agonists of the thyroid stimulating hormone receptor (TSHR) signaling pathway (AID 1224843; calls by dose curve; also: nearly all actives have a fitted effect of over 45% in size)
Thyrotropin receptor (Homo sapiens), sequence (P16473 whole entry, looked up): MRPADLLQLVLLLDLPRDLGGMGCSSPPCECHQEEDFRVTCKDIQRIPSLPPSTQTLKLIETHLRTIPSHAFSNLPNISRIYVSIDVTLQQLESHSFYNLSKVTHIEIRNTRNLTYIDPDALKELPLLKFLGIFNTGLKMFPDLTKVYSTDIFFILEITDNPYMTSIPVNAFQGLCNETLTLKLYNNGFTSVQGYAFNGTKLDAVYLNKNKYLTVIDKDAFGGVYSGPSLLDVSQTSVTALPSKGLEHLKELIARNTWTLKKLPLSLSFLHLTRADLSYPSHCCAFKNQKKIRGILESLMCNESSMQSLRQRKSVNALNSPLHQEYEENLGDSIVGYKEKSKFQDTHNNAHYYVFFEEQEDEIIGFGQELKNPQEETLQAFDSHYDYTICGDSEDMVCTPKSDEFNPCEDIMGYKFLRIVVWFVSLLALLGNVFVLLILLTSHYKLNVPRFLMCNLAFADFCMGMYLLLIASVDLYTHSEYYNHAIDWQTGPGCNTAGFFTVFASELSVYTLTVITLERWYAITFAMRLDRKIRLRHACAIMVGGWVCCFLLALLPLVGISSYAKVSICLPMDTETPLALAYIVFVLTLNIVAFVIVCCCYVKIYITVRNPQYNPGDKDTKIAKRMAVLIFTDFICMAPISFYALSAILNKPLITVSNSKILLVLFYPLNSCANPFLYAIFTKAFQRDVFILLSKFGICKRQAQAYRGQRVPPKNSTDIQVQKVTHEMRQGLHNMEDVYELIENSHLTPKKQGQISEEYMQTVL
Method in brief: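 Compounds are titrated over 15 concentrations, in triplicate, onto TSHR-HEK293 cells seeded at 800/well. Plates sit 30 min at room temperature before cAMP-d2 and anti-cAMP cryptate are added; signal is read after a further hour.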

[15] = qHTS assay to identify small molecule antagonists of the constitutive androstane receptor (CAR) signaling pathway - cell viability counter screen (AID 1224837); also: series mostly up to about 92 µM; nearly all actives have a fitted effect of over 45% in size
Method in brief: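 CITCO at 50 nM final was added alongside compounds (15 concentrations) to double-stable hCAR/CYP2B6-2.2kb HepG2 cells. Following 23 hr at 37 C, cell viability was quantified by CellTiter-Fluor fluorescence intensity.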
% is scaled to controls: 0 for no effect and ±100 for the full control effect.

CCN(CC)C1CCCCC1
inactive: Potency [1] | Potency [2] | Potency [3] | Potency [4] | Potency [5] | Potency [6] | Potency [7] | Potency [8] | Potency [9] | Potency [10] | Potency [11] | Potency [12]

c1ccc2c(c1)CCNC2
inactive: Potency [1] | Potency [2] | Potency [3] | Potency [4] | Potency [5] | Potency [6] | Potency [7] | Potency [8] | Potency [13] | Potency [9] | Potency [10] | Potency [11] | Potency [14] | Potency [12]

CN(CCO)CCO
inactive: Potency [1] | Potency [2] | Potency [3] | Potency [4] | Potency [5] | Potency [6] | Potency [8] | Potency [13] | Potency [9] | Potency [14] | Potency [12]

Clc1cc2c(cc1Cl)Oc1cc(Cl)c(Cl)cc1O2
inactive: activity change, negative = cytotoxicity [1] -1.01% [at 0.29 µM] | activity change, negative = cytotoxicity [2] 3.92% [at 0.349 µM] | activity, negative = inhibition [3] -3.48% [at 0.349 µM] | activation [4] -1.63% [at 0.338 µM] | viability change, negative = cytotoxic [5] -2.52% [at 0.349 µM] | activity change, negative = inhibition [6] -7.47% [at 0.435 µM] | viability change, negative = cytotoxic [7] -0.641% [at 0.349 µM] | activity, negative = inhibition [8] 103% [at 0.349 µM] | viability change, negative = cytotoxic [9] -1.69% [at 0.349 µM] | activation [14] 10.3% [at 0.349 µM] | activity change, negative = cytotoxicity [12] -17.7% [at 0.29 µM]

CC1=C2[C@H]3OC(=O)[C@@H](C)[C@@H]3CC[C@@]2(C)C=CC1=O
inactive: Potency [1] | Potency [2] | Potency [3] | Potency [4] | Potency [5] | Potency [6] | Potency [15] | Potency [8] | Potency [9] | Potency [10] | Potency [11] | Potency [12]

CCC(=O)OC1(c2ccccc2)CCN(C)CC1
inactive: Potency [1] | Potency [2] | Potency [3] | Potency [4] | Potency [5] | Potency [6] | Potency [15] | Potency [8] | Potency [9] | Potency [14] | Potency [12]

O=CCCl
inactive: Potency [1] | Potency [2] | Potency [3] | Potency [4] | Potency [5] | Potency [6] | Potency [15] | Potency [8] | Potency [13] | Potency [9] | Potency [14] | Potency [12]

CCCOC(=O)c1cncn1C(C)c1ccccc1 (stereo not drawn)
inactive: Potency [1] | Potency [2] | Potency [3] | Potency [4] | Potency [5] | Potency [6] | Potency [15] | Potency [8] | Potency [9] | Potency [10] | Potency [11] | Potency [14] | Potency [12]

CCCCCCC(=O)CCCCCC/C=C/C[C@@H](O)[C@H](O)[C@@](N)(CO)C(=O)O
inactive: activity change, negative = cytotoxicity [1] 2.42% [at 15.8 µM] | activity change, negative = cytotoxicity [2] 2.99% [at 19 µM] | activity, negative = inhibition [3] 6.01% [at 19 µM] | Potency [4] | viability change, negative = cytotoxic [5] 6.53% [at 19 µM] | activity change, negative = inhibition [6] -3.87% [at 23.6 µM] | activity change, negative = cytotoxicity [15] -0.0318% [at 19 µM] | activity, negative = inhibition [8] -1.56% [at 19 µM] | activation [13] -1.84% [at 19 µM] | viability change, negative = cytotoxic [9] 12.4% [at 19 µM] | activation [14] -1.25% [at 19 µM] | activity change, negative = cytotoxicity [12] 0.46% [at 15.8 µM]

CC(C)C(C)(N)C#N (stereo not drawn)
inactive: Potency [1] | Potency [2] | Potency [3] | Potency [4] | Potency [5] | Potency [6] | Potency [7] | Potency [8] | Potency [13] | Potency [9] | Potency [12]

CC(C)c1ccc(O)cc1
inactive: Potency [1] | Potency [2] | Potency [3] | Potency [4] | Potency [5] | Potency [6] | Potency [15] | Potency [8] | Potency [10] | Potency [11] | Potency [14] | Potency [12]

C[C@@H](N)[C@@H](O)c1ccccc1
inactive: Potency [1] | Potency [2] | Potency [3] | Potency [4] | Potency [5] | Potency [6] | Potency [7] | Potency [8] | Potency [13] | Potency [9] | Potency [14] | Potency [12]

CN=CNc1ccc(C)cc1C
inactive: Potency [1] | Potency [2] | Potency [3] | Potency [4] | Potency [5] | Potency [6] | Potency [15] | Potency [9] | Potency [10] | Potency [11] | Potency [12]

CC(C)[N+](C)(CCC(C(N)=O)(c1ccccc1)c1ccccc1)C(C)C
inactive: Potency [1] | Potency [2] | Potency [3] | Potency [4] | Potency [5] | Potency [6] | Potency [15] | Potency [8] | Potency [13] | Potency [10] | Potency [11] | Potency [14] | Potency [12]

CC(C)N(Cc1ccccc1)C(=O)C(C)(C)C
inactive: Potency [1] | Potency [2] | Potency [3] | Potency [4] | Potency [5] | Potency [6] | Potency [8] | Potency [9] | Potency [14] | Potency [12]

CCC1(c2cccc(O)c2)CCCCN(C)C1 (stereo not drawn)
inactive: Potency [1] | Potency [2] | Potency [3] | Potency [4] | Potency [5] | Potency [6] | Potency [7] | Potency [14] | Potency [12]

C=C1CC[C@@]2(O)[C@H]3Cc4ccc(O)c5c4[C@@]2(CCN3CC2CC2)[C@H]1O5
inactive: Potency [1] | Potency [2] | Potency [3] | Potency [4] | Potency [5] | Potency [6] | Potency [7] | Potency [9] | Potency [10] | Potency [11] | Potency [14] | Potency [12]

N[C@@H]1C[C@H]1c1ccccc1
inactive: Potency [1] | Potency [2] | Potency [3] | Potency [4] | Potency [5] | Potency [6] | Potency [15] | Potency [9] | Potency [14] | Potency [12]
